The nature of assay [1]: A549 cell viability effects, profiling panel, calcein-AM fluorescence, 48 h, basal (AID 1162). The settings on record: higher = more signal.
Assay [2] is described as follows: adipocyte viability effects, profiling panel, cell-based, 3T3-L1 adipocytes, calcein-AM fluorescence, 48 h, basal (AID 1163). As to conditions: 3T3-L1 adipocytes viability, higher = more signal.
The nature of assay [3]: HepG2 cell viability effects, profiling panel, calcein-AM fluorescence, 48 h, basal (AID 1164). As to conditions: higher = more signal.
Assay [4] in a line: MM1S cell viability effects, profiling panel, calcein-AM fluorescence, 48 h, basal (AID 1165).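 Also: viability of MM1S multiple myeloma cells under basal unstimulated conditions.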 The settings on record: higher = more signal.
Assay [5] can be described thus: basal RPMI8226 viability, no added stimulus, profiling panel, cell-based, calcein-AM fluorescence, 48 h, PK04 Diversity Set (AID 1166).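 Also: cells grown under basal conditions without added stimulus.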 As to conditions: RPMI8226 myeloma viability, higher = more signal.
The nature of assay [6]: basal HepG2 mitochondrial membrane potential changes, profiling panel, cell-based, JC-1 fluorescence, 24 h, 100 nL compound (AID 1167). As to conditions: higher = more signal.
A short description of assay [7]: basal 3T3-L1 adipocyte mitochondrial potential changes, profiling panel, cell-based, JC-1 fluorescence, 3T3-L1 adipocytes, 24 h, 100 nL compound (AID 1168). The settings on record: JC-1 mitochondrial fluorescence, higher = more signal, called active from +8 up or from −8 down.
Assay [8] is described as follows: basal RPMI8226 mitochondrial membrane potential changes, profiling panel, cell-based, JC-1 fluorescence, 24 h, 100 nL compound (AID 1169). As to conditions: RPMI8226 myeloma, JC-1 mitochondrial potential fluorescence, higher = more signal.
Assay [9] is described as follows: basal MM1S mitochondrial membrane potential changes, profiling panel, cell-based, JC-1 fluorescence, 24 h, 100 nL compound (AID 1170). The settings on record: higher = more signal.
A short description of assay [10]: A549 lung cancer cell viability effects, profiling panel, resazurin fluorescence, 24 h, PK04 Diversity Set (AID 1171). As to conditions: higher = more signal, called active from +8 up or from −8 down.

Calls of active or inactive are those of the source.
Also: test concentration not given here.

On to `COCCCNC(=O)[C@@]1(Cc2ccccc2I)c2ccccc2C(=O)N(Cc2ccccc2C(F)(F)F)[C@H]1c1ccc(CO)cc1`, for which the z-score in assay [1] was -0.369; in assay [2] it was -0.884; in assay [3], -0.305; in [4] it was -1.14; in assay [5] it was -1.61; in [6], 0.405. Further, the z-score in assay [7] was -1.19 (inactive); in [8], -0.578; in assay [9], -0.553; in assay [10] it was 1.77 (inactive).
Take `CCCCCCc1nc(Cc2cc(OC)c(OC)c(OC)c2)c(C)c2c1[Si](C(C)C)(C(C)C)OC2`: the z-score in assay [1] was 0.106; in assay [2], 0.986; in assay [3] it was -0.348; in [4], 0.286; in [5] it was -3.41; in [6] it was 4.95. The z-score in [7] is 0.835 (inactive); in [8], -0.651; in [9], 0.0845; in [10] it was 0.504 (inactive).
Regarding `C=C(C(=O)CC[C@@H](OC(=O)c1ccccc1-c1ccccc1C(=O)O)c1ccc(OCCO)cc1)C(C)C`, the z-score is -0.514 in assay [1]; 0.517 in assay [2]; 0.654 in assay [3]; -3.22 in [4]; -2.98 in assay [5]; -0.556 in assay [6]. In addition, the z-score in assay [7] was -1.2 (inactive); in assay [8], -0.787; in assay [9] it was -0.547; in assay [10] it was -0.0237 (inactive).
As to `COC(=O)[C@@]1(Cc2ccc(F)cc2)[C@H]2c3cc(C(=O)N4CCCC4)n(Cc4ccc(OC(F)(F)F)cc4)c3C[C@H]2CN1C(=O)c1ccccc1`, the z-score in assay [1] is -1.21; in assay [2], -0.749; in [3], 0.0322; in assay [4], -1.04; in assay [5] it was -0.55; in assay [6], -0.269. Moreover, the z-score is -1.35 (inactive) in assay [7], -0.603 in [8], -0.787 in [9] and -0.165 (inactive) in assay [10].
Consider `C=CC[C@H](OC(=O)Nc1ccc(SC)cc1)c1ccc(O)c(F)c1`, for which the z-score is -1.24 in assay [1]; -0.152 in assay [2]; -1.82 in assay [3]; -1.59 in [4]; -1.64 in [5]; -3.17 in assay [6]. The z-score in assay [7] is 2.25 (inactive); in [8], -0.325; in assay [9], -0.716; in assay [10] it was -1.01 (inactive).
`CCCCCCCCCCC(O)C1C=CC2C(=O)N(C)C(=O)C2N1Nc1ccccc1` (stereo not given): the z-score in assay [1] is -2.46; in assay [2], -1.27; in [3] it was -1.38; in [4], -3.85; in assay [5], -4.07; in assay [6] it was -1.18. For the same molecule, the z-score is -0.92 (inactive) in assay [7], -0.744 in assay [8], 0.0317 in assay [9] and -0.545 (inactive) in [10].
Take `COCCOC(=O)N1C(=O)[C@@]2(c3cc(C#CCNC(N)=O)ccc31)[C@H](C(=O)N1CCN(c3ncccn3)CC1)[C@H]1C(=O)O[C@H](c3ccccc3)[C@H](c3ccccc3)N1[C@@H]2c1ccc(O)cc1`: the z-score is 0.722 in assay [1]; -0.118 in assay [2]; 0.568 in [3]; 0.445 in assay [4]; 1.17 in assay [5]; 0.866 in [6]. For the same molecule, the z-score in assay [7] is -0.709 (inactive); in [8] it was -0.0604; in assay [9], -0.564; in assay [10] it was -0.824 (inactive).
With `COC(=O)[C@@]1(Cc2ccccc2)[C@H]2c3cc(C(=O)N(C)C)n(Cc4nc5ccccc5[nH]4)c3C[C@H]2CN1C(=O)c1ccccc1`, the z-score is 0.173 in assay [1]; -0.232 in [2]; 0.858 in [3]; -0.013 in [4]; -0.191 in assay [5]; -0.3 in assay [6]. In addition, the z-score is 0.385 (inactive) in assay [7], -0.303 in assay [8], -0.701 in assay [9] and 0.0716 (inactive) in assay [10].
Turning to `CS(=O)(=O)CCOC(=O)C1=CC(CCCO)=CC(C2CC2)N(Cc2sc3ccccc3c2Cl)C=C1C(=O)OCCS(C)(=O)=O` (stereo not given), the z-score in assay [1] is -0.768; in assay [2], 0.968; in assay [3], -0.344; in assay [4], -3.24; in [5] it was -3.05; in assay [6] it was 1.67. For the same molecule, the z-score in [7] was 0.182 (inactive); in assay [8], -0.843; in [9] it was -1.27; in [10], 0.459 (inactive).
For the molecule `C[C@]1(C(=O)O)c2ccccc2C(=O)N(Cc2cc(C(F)(F)F)cc(C(F)(F)F)c2)[C@H]1c1ccc(CO)cc1`, the z-score in assay [1] is -0.557; in assay [2] it was 0.261; in assay [3], -0.164; in assay [4], -0.103; in assay [5], -0.329; in [6] it was -0.244. Also, the z-score was -0.107 (inactive) in assay [7], -0.117 in [8], -0.468 in assay [9] and 0.449 (inactive) in [10].
Consider `C=CCNC(=O)[C@@H]1[C@H]2C(=O)O[C@H](c3ccccc3)[C@H](c3ccccc3)N2[C@H](c2ccc(O)cc2)[C@@]12C(=O)Nc1ccc(C#CC3=CCCCC3)cc12`, for which the z-score in assay [1] is 0.0719; in assay [2], 0.266; in assay [3], -3.89; in assay [4] it was -3.35; in [5], -4.57; in assay [6], -1.42. Besides, the z-score in [7] was 1.38 (inactive); in assay [8], -1.15; in assay [9], -1.2; in [10], -1.48 (inactive).
As to `CC(C)(C)OC(=O)CC[C@]1(C(=O)N2CCOCC2)COC(c2ccc(OCCCO)cc2)=N1`, the z-score in assay [1] was 0.204; in assay [2], -0.492; in [3], 1.26; in [4], 0.571; in [5], -0.785; in [6] it was 2.31. Further, the z-score was -0.305 (inactive) in [7], -0.44 in [8], -0.143 in [9] and 0.216 (inactive) in assay [10].
On to `O=C1O[C@H](c2ccccc2)[C@H](c2ccccc2)N2[C@H]1[C@@H](C(=O)Nc1nc3ccccc3s1)[C@]1(C(=O)Nc3ccccc31)[C@H]2c1ccccc1OCCO`, for which the z-score was -1.59 in assay [1]; 0.842 in assay [2]; -1.97 in [3]; -1.61 in assay [4]; -3.67 in assay [5]; -2.27 in assay [6]. The z-score in assay [7] is 4.1 (inactive); in [8], -1.16; in assay [9] it was -1.37; in assay [10], -2.35 (inactive).
Regarding `Cc1ccc(S[C@]2(C(=O)NCCN3CCOCC3)CC(=O)N(C(C)C)[C@@H]2c2ccc(CO)cc2I)cc1`, the z-score in [1] is 2.91; in assay [2], 0.557; in [3], 2.66; in assay [4], -2.39; in assay [5], -1.47; in assay [6], 1.64. Besides, the z-score in [7] was 0.604 (inactive); in assay [8], -1.01; in assay [9], -0.635; in assay [10] it was -1.13 (inactive).
Regarding `COc1ccc(CCNC(=O)[C@@H]2c3ccccc3C(=O)N(C(C)C)[C@H]2c2ccc(CO)cc2)cc1`, the z-score in assay [1] was 2.2; in [2] it was 1.29; in assay [3] it was 0.188; in assay [4], -0.397; in [5] it was 1.1; in [6] it was 0.733. The z-score was -0.232 (inactive) in assay [7], -0.482 in assay [8], 0.978 in assay [9] and 1.12 (inactive) in assay [10].

The values are drawn from PubChem BioAssay.
